Results filed as inconclusive are left out. Unmarked numbers belong to inactive results. The source made the active and inactive calls. Calls come from the whole dose curve; as a rule, active = well fitted inhibition curve with a large enough effect; inconclusive = small, poorly fitted or top-dose-only effect; inactive = flat fitted curve, though single readings scatter.
Key:
CRL-7250 = normal cell line; assay: Cytotoxic Profiling of Annotated Libraries Using Quantitative High-Throughput Screening (AID 1296008); details: Five cell lines viability, CellTiter-Glo ATP luminescence, 48-72 h; max response: active compounds read low; note: nearly all actives have a fitted effect of over 60% in size
Procedure, shortened: (§1)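 Compounds were pin-transferred onto cells and incubated 48 or 72 hr at 37 degree Celsius, 95% humidity. CellTiter-Glo was added, plates sat 10 min at room temperature, then ATP-coupled luminescence was imaged as the viability read-out.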

HEK293 = assay: as above; details: Five cell lines viability, CellTiter-Glo ATP luminescence, 48-72 h; max response: active compounds read low
Procedure, shortened: as §1
% is set by controls: 0 for no effect and ±100 for the full control effect; potency is the fitted concentration of half-maximal effect.

`CC(=O)c1cc2c(cc1O)OC(C)(C)C=C2` was tested, and the outcome (CRL-7250) was “inactive” and the max response (HEK293) was 0.43%.
Work on `COc1ccc(-c2c(-c3cc(C(=O)O)ccn3)ncn2C)cc1` yielded a max response (CRL-7250) of 4.8% and a max response (HEK293) of -1.7%.
Compound `CC1(C=O)CC[C@]2(C(=O)O[C@@H]3O[C@H](CO)[C@@H](O)[C@H](O)[C@H]3O)CC[C@]3(C)C(=CCC4[C@@]5(C)C[C@H](O)[C@H](O[C@@H]6OC[C@@H](O)[C@H](O)[C@H]6O)[C@@](C)(CO)C5CC[C@]43C)C2C1` (stereo partly drawn) has a max response (CRL-7250) of -5.25% and a max response (HEK293) of -6.07%.
Compound `CC(=O)O[C@@H]1C[C@@H](OC(C)=O)C(C)(C)/C=C/[C@H](C)[C@H](OC(C)=O)[C@@]2(O)C[C@H](C)[C@H](OC(=O)c3ccccc3)[C@@H]2/C=C/1C` has a max response (CRL-7250) of -20.7% and a max response (HEK293) of -1.35%.
In the case of `C=C1CCC2C(C)(C)C(O)CCC2(C)C1CCC(C)CCO` (stereo not drawn), the max response (CRL-7250) is reported as -1.18% and the Potency (HEK293) is reported as 11.4 µM (active).
Work on `CC(=O)NC1C(OC(C)(C)C2CCC3(C)C=C(C4CCC5C4(C)CC(O)C4OC(C(C)(C)O)CCC45C)CCC3O2)OC(CO)C(O)C1O` (stereo not drawn) yielded a max response (CRL-7250) of 0.702% and a max response (HEK293) of -2.64%.
`CC1CCN(C(=O)CC#N)CC1N(C)c1ncnc2[nH]ccc12` (stereo not drawn) was tested, and the max response (CRL-7250) was 0.271% and the outcome (HEK293) was “inactive”.
Work on `CCOC(=O)CCN(C(=O)c1ccc2c(c1)nc(CNc1ccc(C(=N)N)cc1)n2C)c1ccccn1` yielded a max response (CRL-7250) of 2.71% and a max response (HEK293) of -11%.
With `CC(CO)C1CCC2(C)CC3C(CO)CC(O)C3C(C)(O)C/C=C/12` (stereo not drawn) the max response (CRL-7250) was -6.97% and the max response (HEK293) was -10.5%.
For `Cc1nc2ccc(Oc3ccc(F)cc3)cc2c(=O)n1C[C@H]1CCCN(C(C)C)C1`, the max response (CRL-7250) was -2.55% and the max response (HEK293) was -15.9%.
In the case of `COCCOc1cnc2ccn([C@H](C)c3nnc4c(F)cc(-c5cnn(C)c5)cn34)c(=O)c2c1`, the outcome (CRL-7250) is reported as “inactive” and the max response (HEK293) is reported as 1.47%.
`CC1=C(CCC(C)CC(=O)O)[C@@]2(C)CCCC(C)(C)C2CC1=O` (stereo partly drawn) was tested, and the max response (CRL-7250) was 3.13% and the max response (HEK293) was 0.185%.
For `C/C(=C\C=C\C(C)C1CCC2(C)C3CCC4C(C)(C)C(=O)CCC45CC35CCC12C)C(=O)O` (stereo not drawn), the max response (CRL-7250) was -5.15% and the max response (HEK293) was -1.63%.
`COc1ccc2cc(C(C)C(=O)Oc3ccc(C(N)=S)cc3)ccc2c1` (stereo not drawn) was tested, and the outcome (CRL-7250) was “inactive” and the max response (HEK293) was -0.854%.
In the case of `C=C[C@H]1CN2CC[C@H]1C[C@@H]2C(O)c1ccnc2ccc(OC)cc12` (stereo partly drawn), the outcome (CRL-7250) is reported as “inactive” and the max response (HEK293) is reported as -7.03%.
Work on `CC(=O)O[C@@H]1[C@@H](O)[C@H](O[C@H]2CC[C@]34C[C@]35CC[C@]3(C)[C@@H]([C@@]6(C)CC[C@@H](C(C)(C)O)O6)[C@@H](O)C[C@@]3(C)[C@@H]5C[C@H](O[C@@H]3O[C@H](CO)[C@@H](O)[C@H](O)[C@H]3O)[C@H]4C2(C)C)OC[C@H]1O` yielded a max response (CRL-7250) of 1.83% and a max response (HEK293) of -2.54%.
In the case of `CC/C=C\CCO[C@@H]1O[C@H](CO[C@@H]2OC[C@H](O)[C@H](O)[C@H]2O)[C@@H](O)[C@H](O)[C@H]1O`, the outcome (CRL-7250) is reported as “inactive” and the outcome (HEK293) is reported as “inactive”.
In the case of `O=C(Nc1ccc(S(=O)(=O)Nc2ccccc2Cl)c(Cl)c1)c1ccccn1`, the max response (CRL-7250) is reported as 0.561% and the max response (HEK293) is reported as -10.8%.
In the case of `CC1OC(OC2C(OC3C(O[C@H]4CC[C@@]5(C)C(CC[C@]6(C)C5C(=O)C=C5C7CC(C)(C)CC(O)[C@]7(C)CC[C@]56C)C4(C)C)OC(C(=O)O)C(O)C3O)OCC(O)C2O)C(O)C(O)C1O` (stereo partly drawn), the max response (CRL-7250) is reported as -0.894% and the max response (HEK293) is reported as 2.13%.
Work on `C=C(C)C1CC[C@]2(C(=O)O)CC[C@]3(C(=O)O)[C@H](CCC4[C@@]5(C)CC[C@H](O)C(C)(C)C5CC[C@]43C)C12` (stereo partly drawn) yielded a max response (CRL-7250) of -0.813% and a max response (HEK293) of -5.51%.
In the case of `O=C1C=CC(O)(/C=C/C(=O)OC[C@H]2O[C@@H](Oc3ccc(O)cc3)[C@H](O)[C@@H](O)[C@@H]2O)C=C1`, the max response (CRL-7250) is reported as 0.651% and the max response (HEK293) is reported as -4.12%.
For `CC(C)(C)Nc1nc(Nc2ccc(C(N)=O)cc2)cc(N)c1C#N`, the Potency (CRL-7250) was 13 µM (active) and the Potency (HEK293) was 1.64 µM (active).
Work on `C=C1[C@H](OC(C)=O)[C@H]2[C@@H](OC(C)=O)[C@](C)(OC(C)=O)C[C@]2(OC(C)=O)C(=O)[C@H](C)/C=C/C(C)(C)C(=O)[C@H](OC(=O)C(C)CC)[C@H]1OC(C)=O` (stereo partly drawn) yielded a max response (CRL-7250) of -1.41% and a max response (HEK293) of 1.43%.
In the case of `CCc1ccc(Cc2ccc3c(c2)[C@]2(OC3)O[C@H](CO)[C@@H](O)[C@H](O)[C@H]2O)cc1`, the outcome (CRL-7250) is reported as “inactive” and the max response (HEK293) is reported as -3.78%.

Source: PubChem BioAssay (NCATS)
